# Experimental data as given in PubChem BioAssay (NCI).
# This is part of a sample that, as a whole, favours compounds with a hit. Of some 83,000 tested, about 20% had one in any assay.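 The test compound was applied at a single concentration to cells in 96-well plates for 48 hours, and percent growth was recorded.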 Values without a mark were called inactive. The source made the active and inactive calls. The calls were made as follows: active = growth percent below 10; inactive = the rest.
# System: HL-60(TB) leukemia
# Test: NCI-60 one-dose screen, 48 h (100 = growth as untreated, 0 = no growth, -100 = all killed)
# Settings: 10 µM unless noted
row,Structure (SMILES),growth
1,CC(=O)OCCCCCCn1c2ccccc2c2c3c(c4c5ccccc5n(C)c4c21)C(=O)N(O)C3=O,41.2%
2,CN(C)C/C=C/C(=O)Nc1cc2c(Nc3cccc(Cl)c3F)ncnc2cc1OCCOC(F)F,43.2%
3,COc1ccc(-c2cc(=O)c3c(OC)c4ccoc4cc3o2)cc1,117%
4,CC(C)(C)c1cc(C[P+](c2ccc(Cl)cc2)(c2ccc(Cl)cc2)c2ccc(Cl)cc2)cc(C(C)(C)C)c1O,3.1% (active)
5,CCOC(=O)C1=C(c2ccccc2)N=C2SC=C(c3ccc(Cl)cc3)N2C1c1ccc(Cl)cc1 (stereo not given),52.6%
6,C[C@H]1OC(=O)/C=C/[C@@H](O)[C@@H](O)CCCCCCCC[C@@H]1O,99.6%
7,COC(=O)c1ccc2nc(-c3cc4ccccc4n3C)n(CCCCOc3cc4c(cc3OC)C(=O)N3CCC[C@H]3C=N4)c2c1,-36.2% (active)
8,CC(C)=CCNc1ncnc2c1ncn2C1OC(CO)C(O)C1O (stereo not given),-40.7% [1 mM] (active)
9,CC(=O)Nc1ccc(/C=N/N2CCCCCC2)cc1,95.1%
10,N#CC1=C(N)Oc2ccc3ccccc3c2C1c1ccccc1Cl (stereo not given),0.765% (active)
11,COc1cc(-c2ccc3c(c2)NC(=O)/C3=C\c2ccc[nH]2)ccc1O,-12.6% (active)
12,O=c1c2ccccc2n(C[C@H]2CO2)c2ccccc12,-44.5% (active)
13,CCN(CC)CCSC(=O)C(O)(c1ccccc1)C1CCCC1 (stereo not given),94%
14,Nc1ccc(Cl)cn1,100%
15,O=S(=O)(O)c1cccc2cccnc12,94%
16,O=[N+]([O-])c1ccc(CO)cc1,96.7%
17,CC(=O)NNC(=O)c1sc(NC(C)=O)nc1C,101%
18,COC(=O)c1ccc(=O)oc1,96.2%
19,CCCN1C(=O)CSC1=Nc1ccc2cc3ccc(N=C4SCC(=O)N4CCC)cc3nc2c1,8.32% (active)
20,CC(C)=CCC[C@H](C)c1ccc(C)c2c1OCN(CCO)C2,90.8%

row,Structure (SMILES),growth
1,COc1cc(NC(=O)C2=C(C)NC(C)=C(C(=O)Nc3cc(OC)c(Cl)cc3OC)C2c2cccc([N+](=O)[O-])c2)c(OC)cc1Cl,15.5%
2,c1ccc(CCNc2ncnc3[nH]ncc23)cc1,79.6%
3,CCN1C(=O)N(CC)C2Nn3c(s/c(=C\c4ccc([N+](=O)[O-])cc4)c3=O)=NC21 (stereo not given),87%
4,C=C(C)[C@@H]1CC[C@]2(C(=O)N3CCN(C)CC3)CC[C@]3(C)[C@H](CC[C@@H]4[C@@]5(C)CCC(=O)C(C)(C)[C@@H]5CC[C@]43C)[C@@H]12,60.1%
5,O=C1c2ccccc2C(=O)c2c1oc1oc3c(c(=O)c21)c(=O)n(-c1ccccc1)c1ccccc31,7.05% (active)
6,COc1ccc(C(=O)c2cc(OC)c(OC)c(OC)c2)cc1OC(=O)C(Cl)(Cl)Cl,-45.3% (active)
7,CN1C(=O)N(C)C2C1NN=c1s/c(=C\c3ccc(C(F)(F)F)cc3)c(=O)n12 (stereo not given),-6.25% (active)
8,CC(C)(C)OC(=O)NC(CSCc1ccccc1)C(=O)ON1C(=O)CCC1=O (stereo not given),70.9%
9,CC(C)c1ccc(-c2cnc3nonc3n2)cc1,-18.3% (active)
10,O=C1OCC2=C1C(c1cccc([N+](=O)[O-])c1)c1cc3c(cc1N2CCO)CCC3 (stereo not given),-26.9% (active)
11,CCCC#CCN(CC)CC,96.6%
12,CC(=NCc1ccccc1)c1ccc(O)cc1O,102%
13,COc1cccc(NC(=O)Cn2cc3c(=O)oc4ccccc4c3n2)c1,107%
14,Cc1c(N2CCCCC2)[nH]c2ccccc12,101%
15,O=C1CNCCN1,99.5%
16,CC(=O)Nc1ccc(C(=O)c2ccc(S(=O)(=O)Nc3ccccc3)cc2)cc1,102%
17,COc1ccc(-c2cc(-c3ccc(Cl)cc3)c(C#N)c(=O)n2Cc2ccc(C(=O)Nc3ccccc3N)cc2)cc1,84.7%
18,CCN(CC)c1ccc(/C=C\c2cc(C)c3cc(C)ccc3n2)cc1,21.5%
19,Nc1nccc(OCCO)n1,88.5%
20,O=C1/C(=C/c2ccc(OCc3ccccc3)cc2)Oc2cc(OCCN3CCCCC3)ccc21,80.9%
